In PubChem BioAssay (NCI):
About 83,000 compounds went through this panel and 20% of them were active in at least one assay; those are over-represented in the sample as a whole.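 96-well plates, one dose, 48 hours. Percent growth reported; active if below 10.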 Unmarked numbers belong to inactive results. Activity calls are given as the source filed them.

system: HOP-92 NSCLC; assay: NCI-60 one-dose screen, 48 h (100 = growth as untreated, 0 = no growth, -100 = all killed); settings: 10 µM unless noted

SMILES	growth
COc1ccc(C(=O)NC(=O)Nc2ccc3c(c2)NC(=O)/C3=C\c2[nH]c(C)c(CCC(=O)O)c2C)c(F)c1	83.5%
Cn1c(I)c(C#C[Si](C)(C)C)c(=O)[nH]c1=O	-82.8% (active)
COC(=O)c1oc2c(C(C)=O)c(OCCCN(C)C)ccc2c1C	28.1%
CC(C)NCC(O)COc1ccc(CC(N)=O)cc1 (stereo not drawn)	85.6%
O=C(NCCNc1nccc(-c2c(-c3cccc(O)c3)nc3sccn23)n1)Nc1cccc(C(F)(F)F)c1	54.5%
CNCCCOc1c(Br)cc(CCNC(=O)/C(Cc2ccc(OC)c(Br)c2)=N/O)cc1Br	40.9%
COc1cccc(-c2nc3sccn3c2-c2ccnc(NCCNC(=O)c3ccccc3)n2)c1	77.8%
O=C(N/N=C1\SCC(=O)N1c1ccccc1)c1cc(-c2cc3ccccc3o2)nn1-c1ccccc1	50.9%
Cc1ccc2c(c1)Nc1ccc(C)cc1C2(C)C	81.1%
COc1cc(NC(C)CCCN2C(=O)c3ccccc3C2=O)c2nccc(C)c2c1OC (stereo not drawn)	60.1%
NCC(=O)NS(=O)(=O)OC[C@H]1O[C@@H](n2cnc3c(N)ncnc32)[C@H](O)[C@@H]1O	17.3%
CCN(CC)CC(=O)Nc1c(C)cccc1C	104%
Nc1ncnc2c1c(-c1ccc(Oc3ccccc3)cc1)nn2C[C@@H]1SSC[C@H]1O	-6.86% (active)
COc1cc(/C=C\c2cc(/C=C\c3ccc(O)c(OC)c3)n(C(=O)CNc3ccccc3OC)n2)ccc1O	81.8%
O=C1OC(N(Cc2ccc(Cl)cc2)c2ccccc2)c2ccccc21 (stereo not drawn)	100%
CN(C)CC/C=C1\c2ccccc2Sc2ccc(Cl)cc21	36.7%
O=C(Nc1cccc(-n2ccc3c(NC(=O)c4ccccc4)nccc32)c1)Nc1cc(C(F)(F)F)cc(C(F)(F)F)c1	-13% (active)
CCCCC(=O)Nc1nc2ccc(SCCC)cc2s1	20.8%
CCN(CC)c1ccc(C2CC(c3cc(OC)c(OC)c(OC)c3)=NN2)cc1 (stereo not drawn)	-13.6% (active)
c1ccc2nc(Cn3cc[n+](Cc4ccc5ccccc5n4)c3)ccc2c1	34.3%

SMILES	growth
Clc1ccc(OCc2nc(-c3ccccc3)n[nH]2)c(Cl)c1	90.8%
CC(C)CNCC(=O)Nc1ccc(Cc2ccc(NC(=O)CNCC(C)C)cc2)cc1	38.4%
O=C(O)c1ccc(-n2cc(/C=N/Nc3ccc(F)cc3)c(-c3cccc(C(F)(F)F)c3)n2)cc1	95.9%
CCCCCCCCCCCCCCCCCCNCc1ccc(Cl)cc1	-78% (active)
COc1ccc(CCNC=O)cc1OC	93.4%
O=C(COc1ccc(Cl)cc1Cl)N1N=C(c2ccc(Cl)cc2Cl)CC1(O)c1cc(F)c(Cl)cc1Cl (stereo not drawn)	84.5%
Cc1nccc2c3ccc(OCc4cn(Cc5ccc(Br)cc5)nn4)cc3n(CCCc3ccccc3)c12	77.9%
COc1ccc(-c2c(C#N)cnc(N)c2-c2nc3cc(C)c(C)cc3[nH]2)cc1	68%
O=c1c2ccccc2[nH]n1Cc1ccc2c(c1)OCO2	90.2%
COc1cc(Nc2ncccc2C(=O)Nc2nc3ccc(F)cc3s2)cc(OC)c1OC	45.1%
Cc1ccc(Cn2cc(COc3ccc4c5ccnc(C)c5n(CCCc5ccccc5)c4c3)nn2)cc1	68.6%
O=C(Nc1ccc(-n2ccc3c(NC(=O)c4ccccc4)ncnc32)cc1)Nc1ccc(Cl)c(C(F)(F)F)c1	-8.52% (active)
CCCCOc1c(N)cc(Cl)cc1C(=O)OCCN(CC)CC	89.6%
CC(Cl)(CCl)CS(=O)(=O)c1ccc(Cl)cc1 (stereo not drawn)	90%
CCc1c(C)c2cc3c(c(C)c2oc1=O)OCC(=O)N3	50.7%
Cc1ccc(NC(=O)CN2CCOCC2)cc1Cl	80.8%
CC1(C)CC(=O)C2=C(C1)OC1=C(C(=O)CC(C)(C)C1)C2c1ccc(OCc2cn(-c3ccc(F)cc3F)nn2)cc1	107%
COc1cccc(-c2nc3sccn3c2-c2ccnc(NCCNC(=O)Nc3cccc(C(F)(F)F)c3)n2)c1	92.4%
CN(C)c1ccc(/C=N/N=C(N)N)cc1	73.6%

system: NCI-H522 lung; assay: as above; settings: 10 µM unless noted

SMILES	growth
COc1ccc(C(=O)NC(=O)Nc2ccc3c(c2)NC(=O)/C3=C\c2[nH]c(C)c(CCC(=O)O)c2C)c(F)c1	26.8%
Cn1c(I)c(C#C[Si](C)(C)C)c(=O)[nH]c1=O	-58.7% (active)
COC(=O)c1oc2c(C(C)=O)c(OCCCN(C)C)ccc2c1C	86.4%
CC(C)NCC(O)COc1ccc(CC(N)=O)cc1 (stereo not drawn)	94.9%
O=C(NCCNc1nccc(-c2c(-c3cccc(O)c3)nc3sccn23)n1)Nc1cccc(C(F)(F)F)c1	-5.9% (active)
CNCCCOc1c(Br)cc(CCNC(=O)/C(Cc2ccc(OC)c(Br)c2)=N/O)cc1Br	29.3%
COc1cccc(-c2nc3sccn3c2-c2ccnc(NCCNC(=O)c3ccccc3)n2)c1	61.8%
O=C(N/N=C1\SCC(=O)N1c1ccccc1)c1cc(-c2cc3ccccc3o2)nn1-c1ccccc1	106%
Cc1ccc2c(c1)Nc1ccc(C)cc1C2(C)C	68%
COc1cc(NC(C)CCCN2C(=O)c3ccccc3C2=O)c2nccc(C)c2c1OC (stereo not drawn)	75.2%
NCC(=O)NS(=O)(=O)OC[C@H]1O[C@@H](n2cnc3c(N)ncnc32)[C@H](O)[C@@H]1O	-51.6% (active)
CCN(CC)CC(=O)Nc1c(C)cccc1C	101%
Nc1ncnc2c1c(-c1ccc(Oc3ccccc3)cc1)nn2C[C@@H]1SSC[C@H]1O	10.1%
COc1cc(/C=C\c2cc(/C=C\c3ccc(O)c(OC)c3)n(C(=O)CNc3ccccc3OC)n2)ccc1O	21.9%
O=C1OC(N(Cc2ccc(Cl)cc2)c2ccccc2)c2ccccc21 (stereo not drawn)	65.8%
CN(C)CC/C=C1\c2ccccc2Sc2ccc(Cl)cc21	67.5%
O=C(Nc1cccc(-n2ccc3c(NC(=O)c4ccccc4)nccc32)c1)Nc1cc(C(F)(F)F)cc(C(F)(F)F)c1	-46.5% (active)
CCCCC(=O)Nc1nc2ccc(SCCC)cc2s1	28.8%
CCN(CC)c1ccc(C2CC(c3cc(OC)c(OC)c(OC)c3)=NN2)cc1 (stereo not drawn)	-9.2% (active)
c1ccc2nc(Cn3cc[n+](Cc4ccc5ccccc5n4)c3)ccc2c1	34.5%

SMILES	growth
Clc1ccc(OCc2nc(-c3ccccc3)n[nH]2)c(Cl)c1	92%
CC(C)CNCC(=O)Nc1ccc(Cc2ccc(NC(=O)CNCC(C)C)cc2)cc1	48.3%
O=C(O)c1ccc(-n2cc(/C=N/Nc3ccc(F)cc3)c(-c3cccc(C(F)(F)F)c3)n2)cc1	36.3%
CCCCCCCCCCCCCCCCCCNCc1ccc(Cl)cc1	-82.5% (active)
COc1ccc(CCNC=O)cc1OC	131%
O=C(COc1ccc(Cl)cc1Cl)N1N=C(c2ccc(Cl)cc2Cl)CC1(O)c1cc(F)c(Cl)cc1Cl (stereo not drawn)	95%
Cc1nccc2c3ccc(OCc4cn(Cc5ccc(Br)cc5)nn4)cc3n(CCCc3ccccc3)c12	59.4%
COc1ccc(-c2c(C#N)cnc(N)c2-c2nc3cc(C)c(C)cc3[nH]2)cc1	45.6%
O=c1c2ccccc2[nH]n1Cc1ccc2c(c1)OCO2	99.4%
COc1cc(Nc2ncccc2C(=O)Nc2nc3ccc(F)cc3s2)cc(OC)c1OC	50.6%
Cc1ccc(Cn2cc(COc3ccc4c5ccnc(C)c5n(CCCc5ccccc5)c4c3)nn2)cc1	66.4%
O=C(Nc1ccc(-n2ccc3c(NC(=O)c4ccccc4)ncnc32)cc1)Nc1ccc(Cl)c(C(F)(F)F)c1	-58.9% (active)
CCCCOc1c(N)cc(Cl)cc1C(=O)OCCN(CC)CC	53.1%
CC(Cl)(CCl)CS(=O)(=O)c1ccc(Cl)cc1 (stereo not drawn)	92.9%
CCc1c(C)c2cc3c(c(C)c2oc1=O)OCC(=O)N3	58.2%
Cc1ccc(NC(=O)CN2CCOCC2)cc1Cl	76.5%
CC1(C)CC(=O)C2=C(C1)OC1=C(C(=O)CC(C)(C)C1)C2c1ccc(OCc2cn(-c3ccc(F)cc3F)nn2)cc1	77%
COc1cccc(-c2nc3sccn3c2-c2ccnc(NCCNC(=O)Nc3cccc(C(F)(F)F)c3)n2)c1	47.7%
CN(C)c1ccc(/C=N/N=C(N)N)cc1	66.7%
